Experimental data published in PubChem BioAssay (NCATS).
Results filed as inconclusive are left out. Active and inactive are the calls of the source. Unless noted, calls follow the shape of the dose curve; as a rule, active = well fitted curve in the direction sought with a large enough effect; inconclusive = small, poorly fitted or top-dose-only effect, or another doubt; inactive = no such curve, though single readings can be large; an effect the other way counts as inactive or inconclusive.

Experiments:
[1] = qHTS assay for small molecule agonists of the antioxidant response element (ARE) signaling pathway (AID 651741; active = well fitted activation curve with a large enough effect in the signal ratio; the % refers to the signal ratio; also: potency is read from the fitted curve at half-maximal effect)
Outline: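 Agonist activity is measured as ARE-driven beta-lactamase expression in a stable HepG2 reporter line, using 16 h compound treatment at 37 C and a FRET substrate fluorescence readout after 2 h.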

[2] = qHTS assay for small molecule activators of the p53 signaling pathway (AID 651743; active = well fitted activation curve with a large enough effect in the signal ratio, not every such curve was filed as active; the % refers to the signal ratio; also: series mostly up to about 92 µM; % of control where 0% means no effect); settings: HCT-116 p53RE-bla, beta-lactamase FRET ratio, 16 h; active compounds read high
Outline: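 A beta-lactamase reporter under p53 response element control, stably carried by HCT-116 cells, reported pathway activation. Test compounds were applied for 16 hours at 37 C, and fluorescence was measured 2 hours after adding the B/G FRET substrate.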

[3] = qHTS assay for environmental chemicals that activate the Aryl hydrocarbon Receptor (AhR) signaling pathway (AID 651777); settings: 1A2-DRE human hepatoma cells, luciferase, 24 h; activation: active compounds read high; also: nearly all actives have a fitted effect of over 15% in size; also: potency is read from the fitted curve at half-maximal effect; as to activation: % of control where 0% means no effect
Outline: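 Following a 24 hr incubation with test chemicals at 37 C and 5% CO2, 1A2-DRE human hepatoma cells received One-Glo reagent; after 30 min at room temperature, luciferase output reflected CYP1A2 induction via AhR.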

[4] = molecular target: Peroxisome proliferator-activated receptor alpha (Homo sapiens) (UniProt Q07869); experiment: qHTS assay for small molecule agonists of the peroxisome proliferator-activated receptor alpha (PPARalpha) signaling pathway (AID 651778); settings: PathHunter PPARalpha complementation, chemiluminescence, 6 h; active compounds read high; also: % of control where 0% means no effect
Peroxisome proliferator-activated receptor alpha (Homo sapiens), sequence (Q07869 whole entry, looked up): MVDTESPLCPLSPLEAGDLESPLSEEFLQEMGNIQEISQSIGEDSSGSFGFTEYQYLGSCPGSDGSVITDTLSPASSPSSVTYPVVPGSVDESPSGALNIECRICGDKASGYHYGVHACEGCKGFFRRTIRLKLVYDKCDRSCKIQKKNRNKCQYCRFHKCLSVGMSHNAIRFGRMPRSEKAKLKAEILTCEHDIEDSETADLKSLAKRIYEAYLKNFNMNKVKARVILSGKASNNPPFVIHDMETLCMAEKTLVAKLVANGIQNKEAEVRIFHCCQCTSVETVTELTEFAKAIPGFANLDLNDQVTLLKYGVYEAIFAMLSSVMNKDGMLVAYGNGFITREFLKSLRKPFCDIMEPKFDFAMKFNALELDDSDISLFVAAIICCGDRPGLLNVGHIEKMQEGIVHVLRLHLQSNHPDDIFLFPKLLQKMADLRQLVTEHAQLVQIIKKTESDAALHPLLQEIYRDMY
Outline: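 Chemiluminescence from complemented enzyme reported PPARalpha activation in cells after 6 hr of compound treatment at 37 C. The detection reagent was incubated for 60 min at room temperature, and compounds were scored as agonists.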

[5] = qHTS assay for small molecule agonists of the antioxidant response element (ARE) signaling pathway measured by Nrf2-dependant transcriptional activity (AID 720636; active = well fitted curve in the direction sought with a large enough effect in the repeat runs; an effect the other way counts as inactive or inconclusive; also: potency is read from the fitted curve at half-maximal effect)
Outline: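 ONE-Glo luminescence, read 30 min after reagent addition at room temperature, reflected ARE reporter activity in HepG2 cells that had been incubated with compound for 16 hr at 37 C in 1% dialyzed FBS.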

[6] = qHTS assay for small molecule agonists of the antioxidant response element (ARE) signaling pathway measured by Nrf2-dependant transcriptional activity - cell viability counter screen (AID 720653; active = well fitted curve in the direction sought with a large enough effect in the repeat runs; an effect the other way counts as inactive or inconclusive; also: % is scaled to controls: 0 for no effect and ±100 for the full control effect); settings: ARE-bla HepG2 viability, CellTiter-Glo ATP luminescence, 16 h; max response: active compounds read low
Outline: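 Cytotoxicity counter screen: intracellular ATP quantified by CellTiter-Glo luminescence in the same ARE-bla HepG2 plates, after 16 h compound exposure and a 2 h beta-lactamase substrate step.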

[7] = Cell Proliferation Assay against the TMD8 Cell Line (Caspase readout at 8 hrs) (AID 651713); also: potency is read from the fitted curve at half-maximal effect
Outline: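 Luminescent caspase 3/7 assay; TMD8 cells, 8 h treatment at 37C, 5% CO2. Normalisation: DMSO 0%, 9.2 uM bortezomib 100%.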

[8] = qHTS for small molecule inhibitors of Yes1 kinase: Counter Assay (AID 686950);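 also: no kinase present so only ADP-Glo detection of a fixed ADP amount is tested; luminescence from ADP-Glo reporting ADP in a fixed ATP and ADP mixture; series mostly up to about 77 µM; 0% = DMSO wells with ATP plus ADP and -100% = ATP-only wells without ADP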
Outline: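 ADP-Glo luminescence read after a 60 min room-temperature incubation of compound with an ATP/ADP mix (0.08 mM/0.02 mM) and no kinase, following a 20 min compound preincubation. Signal scaled between ATP+ADP (max) and 0.1 mM ATP-only (min) wells; Tris pH 7.5, Mg2+, DTT.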

[9] = molecular target: Arylsulfatase A (Homo sapiens) (UniProt P15289); experiment: qHTS screen for enhancers of Arylsulfatase A (ASA1): LOPAC Validation Assay (AID 720538); settings: outcome: dose series up to 57.5 µM
Arylsulfatase A (Homo sapiens), sequence (P15289 whole entry, looked up): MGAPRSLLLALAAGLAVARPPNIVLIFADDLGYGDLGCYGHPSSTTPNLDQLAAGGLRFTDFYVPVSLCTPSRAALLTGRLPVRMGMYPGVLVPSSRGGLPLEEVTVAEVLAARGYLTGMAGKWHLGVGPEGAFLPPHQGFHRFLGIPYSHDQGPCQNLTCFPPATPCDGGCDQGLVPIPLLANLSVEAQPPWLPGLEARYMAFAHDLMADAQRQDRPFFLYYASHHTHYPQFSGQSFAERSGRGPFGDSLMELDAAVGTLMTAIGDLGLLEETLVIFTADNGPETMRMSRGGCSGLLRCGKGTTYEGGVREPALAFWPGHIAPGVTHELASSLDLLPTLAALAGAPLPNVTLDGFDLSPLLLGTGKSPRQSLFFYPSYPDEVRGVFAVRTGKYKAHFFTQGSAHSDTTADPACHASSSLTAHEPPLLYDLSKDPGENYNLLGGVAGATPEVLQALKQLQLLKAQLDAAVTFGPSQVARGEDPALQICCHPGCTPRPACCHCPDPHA
Outline: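 Cell-based enhancement test: residual ASA activity in SV40-transformed I179S patient fibroblasts is measured by pNCS turnover (0.5mM final, 14h, room temperature) following 48h compound incubation; higher fluorescence indicates activation.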

[10] = qHTS for compounds that reverse cellular toxicity of Amyloid beta (A-beta) peptide in yeast: LOPAC Validation Assay (AID 720559);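 also: plate controls were DMSO for no effect and equimolar ferric chloride plus clioquinol rescue for full effect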
Outline: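 Here, A-beta-toxic yeast grow with test compounds at 30 C for 48 hr before optical density at 600 nm is recorded; data are normalized against DMSO and the FeCl3-clioquinol control.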

[11] = qHTS for Activators of Parkin Expression: LOPAC Validation Assay (NLuc Reporter) (AID 720572)
Outline: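 Compound effects on Parkin promoter activity were measured as NanoLuc luminescence after 24 h at 37 C. The neuronal reporter line also carried FLuc, which was read first. LOPAC compounds were tested at 7 concentrations, with normalization to DMSO (0%) and positive control (100%).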

[12] = qHTS for Activators of Parkin Expression: LOPAC Validation Assay (FLuc Reporter) (AID 720573)
Outline: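 Readout is FLuc luminescence from neuronal reporter cells (Parkin promoter, FLuc plus NLuc) after 24 h compound exposure in dose response. Values normalized to neutral DMSO and positive-control compounds.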

[13] = molecular target: Hexokinase-4 (Homo sapiens) + Glucokinase regulatory protein (Homo sapiens) (UniProt P35557+Q14397); experiment: qHTS assay for inhibitors of recombinant human GCK-GKRP interaction: Diaphorase-coupled assay (AID 743205)
Hexokinase-4 (Homo sapiens) + Glucokinase regulatory protein (Homo sapiens), sequence (P35557 whole entry, looked up): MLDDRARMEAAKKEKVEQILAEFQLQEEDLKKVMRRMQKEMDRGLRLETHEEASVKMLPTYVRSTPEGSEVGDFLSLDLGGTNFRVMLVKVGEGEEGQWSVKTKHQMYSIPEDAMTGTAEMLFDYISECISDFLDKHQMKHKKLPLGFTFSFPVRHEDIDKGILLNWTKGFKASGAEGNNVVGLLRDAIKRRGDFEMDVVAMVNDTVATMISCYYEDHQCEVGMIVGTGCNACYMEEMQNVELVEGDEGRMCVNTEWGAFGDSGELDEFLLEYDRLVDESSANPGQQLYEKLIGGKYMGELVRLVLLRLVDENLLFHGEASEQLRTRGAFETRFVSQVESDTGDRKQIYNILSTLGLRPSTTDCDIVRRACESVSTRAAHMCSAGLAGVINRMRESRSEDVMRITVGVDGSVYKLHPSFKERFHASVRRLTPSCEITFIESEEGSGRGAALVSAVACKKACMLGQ
Hexokinase-4 (Homo sapiens) + Glucokinase regulatory protein (Homo sapiens), sequence (Q14397 whole entry, looked up): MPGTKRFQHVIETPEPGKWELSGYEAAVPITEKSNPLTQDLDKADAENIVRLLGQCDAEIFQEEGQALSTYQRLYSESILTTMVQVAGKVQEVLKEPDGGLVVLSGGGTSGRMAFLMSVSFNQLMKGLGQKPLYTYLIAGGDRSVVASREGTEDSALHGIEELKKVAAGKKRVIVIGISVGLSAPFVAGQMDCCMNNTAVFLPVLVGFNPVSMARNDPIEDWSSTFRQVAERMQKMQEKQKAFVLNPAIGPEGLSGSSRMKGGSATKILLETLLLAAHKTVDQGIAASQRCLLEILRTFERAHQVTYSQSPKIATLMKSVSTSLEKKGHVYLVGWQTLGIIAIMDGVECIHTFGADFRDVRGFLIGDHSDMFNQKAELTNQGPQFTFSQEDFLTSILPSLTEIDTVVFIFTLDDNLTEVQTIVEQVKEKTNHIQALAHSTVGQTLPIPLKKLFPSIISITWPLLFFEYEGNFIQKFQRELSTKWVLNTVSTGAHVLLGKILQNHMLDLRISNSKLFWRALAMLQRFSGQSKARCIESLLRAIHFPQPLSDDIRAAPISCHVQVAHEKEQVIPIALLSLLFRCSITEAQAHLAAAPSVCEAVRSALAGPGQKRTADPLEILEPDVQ
Outline: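 Signal derives from resorufin generated by diaphorase, linked to GCK turnover of glucose (5 mM) and ATP (0.4 mM). Enzyme complex was added after a 20-minute compound preincubation and monitored for 30 minutes.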

O=c1cc(-c2ccccc2)oc2cc(O)cc(O)c12
active: Potency [1] 10.9 µM | Potency [3] 39.8 µM | Potency [5] 13.7 µM
inactive: activation [2] 22.8% | max response [4] -1.65% | max response [6] -2.85%

O=C(O)c1cc(-c2ccccc2)nc2ccccc12
inactive: activation [2] -1.06% | activation [3] 4.06% | max response [4] -3.44% | max response [6] -16.1%

COc1cc2nc(-c3ccc(N4CCN(C)CC4)cc3)nc(NCCN3CCOCC3)c2cc1OC
active: Potency [7] 29.6 µM
inactive: outcome [8]

O=C(N[C@@H](c1ccccc1)[C@@H]1CCCCN1)c1cccc(C(F)(F)F)c1Cl
inactive: Potency [7] | outcome [8]

CC(=O)Nc1ccc([C@H](C)C(=O)Nc2ncc(C(C)C)s2)cc1
inactive: outcome [8]

Clc1ccc(C(c2ccc(Cl)cc2)n2cc[n+](CC(OCc3ccc(Cl)cc3Cl)c3ccc(Cl)cc3Cl)c2)cc1 (stereo not given)
inactive: outcome [9] | outcome [10] | Potency [11] | Potency [12] | outcome [13]

COC(=O)[C@@H]1[C@H]2C[C@H]3c4[nH]c5ccccc5c4CCN3C[C@@H]2CC[C@@H]1O
inactive: outcome [9] inactive; inhibitor; fitted 2.3934 uM | outcome [10] | Potency [11] | Potency [12] | outcome [13]

COc1ccccc1N1CCN(CCCNc2cc(=O)n(C)c(=O)n2C)CC1
inactive: outcome [9] | outcome [10] | Potency [11] | Potency [12] | outcome [13]

CCN(CC)CCNC(=O)c1ccc(N)cc1
inactive: outcome [9] | outcome [10] | Potency [11] | Potency [12] | outcome [13]

CC(C)NCC(O)COc1cccc2[nH]ccc12 (stereo not given)
inactive: outcome [9] | outcome [10] | Potency [11]

CC(=O)CCCCn1c(=O)c2c(ncn2C)n(C)c1=O
inactive: outcome [10] | Potency [11] | Potency [12] | outcome [13]

CC(C)(C)c1ccc(C(O)CCCN2CCC(C(O)(c3ccccc3)c3ccccc3)CC2)cc1 (stereo not given)
inactive: outcome [9] | outcome [10] | Potency [11] | Potency [12]

CCN1CCC[C@H]1CNC(=O)c1cc(S(N)(=O)=O)ccc1OC
inactive: outcome [9] | outcome [10] | Potency [11] | Potency [12] | outcome [13]

O=C(O)CCc1nc(-c2ccccc2)c(-c2ccccc2)o1
inactive: outcome [9] | outcome [10] | Potency [12]

CC1(C)CCC2=C(O1)c1ccccc1C(=O)C2=O
inactive: outcome [9] | outcome [10] | Potency [11] | Potency [12] | outcome [13]

CCCCCN(C)CCC(O)(P(=O)(O)O)P(=O)(O)O
inactive: outcome [9] | outcome [10] | Potency [11] | Potency [12] | outcome [13]

CO[C@H]1C=CC=C(C)C(=O)NC2=CC(=O)C(NCCN(C)C)=C(C[C@@H](C)C[C@H](OC)[C@@H](O)[C@@H](C)C=C(C)[C@@H]1OC(N)=O)C2=O
inactive: outcome [8]

Clc1ccc(Cn2c(CN3CCCC3)nc3ccccc32)cc1
inactive: outcome [9] inactive; inhibitor; fitted 0.0054 uM | outcome [10] | Potency [11] | Potency [12] | outcome [13]

c1ccc2c(-c3cnn4cc(-c5ccc(N6CCNCC6)cc5)cnc34)ccnc2c1
inactive: outcome [8]

O=c1cc(CN2CCOCC2)occ1OCCCCCSc1ccnc2cc(C(F)(F)F)ccc12
inactive: outcome [8]

COc1cccc(-c2cc(=O)c3ccccc3o2)c1N
inactive: outcome [10] | Potency [11] | outcome [13]

CCN(CC)CCOC(=O)c1ccc(N)cc1
inactive: outcome [9] | outcome [10] | Potency [11] | Potency [12] | outcome [13]

NCCS
inactive: outcome [9] | outcome [10] | Potency [11] | Potency [12] | outcome [13]

O=C1NCC2(CCN(CCc3ccccc3)CC2)O1
inactive: outcome [9] | outcome [10] | Potency [11] | Potency [12] | outcome [13]

NC(N)=Nc1nc(CSCC/C(N)=N/S(N)(=O)=O)cs1
inactive: outcome [9] | outcome [10] | Potency [11] | Potency [12] | outcome [13]

CO[C@@H](C(=O)N1Cc2[nH]nc(NC(=O)c3ccc(N4CCN(C)CC4)cc3)c2C1)c1ccccc1
inactive: outcome [8]

CN(C)Cc1ccc(-c2nc3cccc4c3n2CCNC4=O)cc1
inactive: outcome [8]

COc1ccc(Cc2nccc3cc(OC)c(OC)cc23)cc1OC
inactive: outcome [10] | Potency [11] | Potency [12]

O=C(NCCN1CCOCC1)c1ccc(Cl)cc1
inactive: outcome [9] | outcome [10] | Potency [11] | Potency [12] | outcome [13]

C[N+](C)(C)CCCCCC[N+](C)(C)C
inactive: outcome [9] | outcome [10] | Potency [11] | Potency [12] | outcome [13]

Cc1cccc(C)c1OCC(C)N (stereo not given)
inactive: outcome [9] | outcome [10] | Potency [11] | Potency [12] | outcome [13]

CCN(CC)C(=O)c1ccc(O)c(OC)c1
inactive: outcome [9] inactive; inhibitor; fitted 6.012 uM | outcome [10] | Potency [11] | Potency [12] | outcome [13]
